Measurements: PubChem BioAssay AID540276 (National Center for Advancing Translational Sciences (NCATS), 2011)
Out of some 300,000 compounds screened, about 5,400 (1.8%) were called active. About 28% were inconclusive and are not listed. The call rests on the fitted dose curve; tested in HEK293 cells. The list comes from a sample in which actives are over-represented; it also holds similar structures and randomly drawn compounds. Where a call stands in place of a potency, no number is given.

assay: qHTS for inhibitors of binding or entry into cells for Marburg Virus; conditions: Marburg virus pseudotyped entry inhibition, cell reporter; series mostly up to 37.8 µM
Potency means the concentration at half of the fitted maximal effect.

Row | Structure (SMILES) | Potency
1 | O=C(OCC(=O)N1CCN(C(=O)c2ccco2)CC1)c1c(Cl)cccc1Cl | inactive
2 | Cc1cccc(NS(=O)(=O)c2ccc([N+](=O)[O-])cc2)n1 | inactive
3 | O=C(Nc1ccc(-n2cccn2)cc1)C1CCN(Cc2ccsc2)CC1 | inactive
4 | Cc1c(C)c2c(c(C)c1O)CC[C@@](C)(CN1CCN(c3cc(N4CCCC4)nc(N4CCCC4)n3)CC1)O2 | 10 µM (active)
5 | COc1cccc(N(CC(=O)NC2CCCCCC2)S(=O)(=O)c2ccccc2)c1 | inactive
6 | Cc1cc(S(=O)(=O)NCC(C)C)ccc1OCC(=O)NC1CC1 | inactive
7 | CCc1c(C)sc(NC(=O)/C=C/c2ccc3c(c2)OCO3)c1C(=O)OC | inactive
8 | O=C(c1cnn(-c2ccc(Cl)cc2)c1)c1ccccc1O | 3.55 µM (active)
9 | CCOC(=O)CC1=C(C(=O)OCC)[C@H](c2cc(OC)c(OC)cc2OC)C(C#N)=C(N)O1 | inactive
10 | CCCCC(=O)NC(c1ccc(OC)c(OC)c1)c1ccc2cccnc2c1O (centres undefined) | 3.16 µM (active)
11 | Cc1nn(-c2ccccc2)c(C)c1NC(=O)COC(=O)Cc1ccccc1 | inactive
12 | Cc1ccccc1NC(=O)Cc1nnc(SCC(=O)N2CCN(c3ccccc3)CC2)n1C | inactive
13 | CC(=O)Nc1ccc(S(=O)(=O)NCC(=O)OCC(=O)c2ccc[nH]2)cc1 | inactive
14 | CCCCNC1(C#N)CCN(Cc2ccccc2)CC1 | inactive
15 | COc1ccc(CNC(=O)c2cc3c(=O)[nH]c4ccccc4c3s2)cc1 | inactive
16 | C#CCOCCOCCOCCNc1nc(N2CCN(C(=O)Cn3cc(CCO)nn3)CC2)nc(N2CCN(C(=O)Cn3cc(CCCN=C(N)N)nn3)CC2)n1 | inactive
17 | O=C(c1cccc(S(=O)(=O)N2CCOCC2)c1)N1CCOCC1 | inactive
18 | CCOC(=O)c1ccc(NC(=O)CS(=O)(=O)c2cn(CC)c3ccccc23)cc1 | 8.2 µM (active)
19 | Cc1ccc(NC(=O)CSc2nnc(CNC(=O)c3ccccc3F)o2)cc1Cl | inactive
20 | C/C(=C\C(=O)c1ccc(Br)cc1)N1CCCCC1 | inactive
21 | COc1ccc(S(=O)(=O)N2CCCCC2)cc1Br | inactive
22 | NS(=O)(=O)c1ccc(NC(=O)COC(=O)c2c3c(nc4ccccc24)/C(=C\c2ccc4c(c2)OCO4)CCC3)cc1 | 11.6 µM (active)

Row | Structure (SMILES) | Potency
23 | CCOc1ccc(CCNC(=O)CSc2cc(=O)n(C)c3ccc(Cl)cc23)cc1OCC | inactive
24 | COc1ccccc1NC(=O)C(C)OC(=O)c1ccc(-n2cnnn2)cc1 (centres undefined) | inactive
25 | Cn1nnnc1SCC(=O)Nc1sccc1C(N)=O | inactive
26 | OC1CCCN(c2ncnc3c2nnn3Cc2c(F)cccc2Cl)C1 (centres undefined) | 10 µM (active)
27 | COc1ccc(/C=C/c2noc(-c3ccccc3O)n2)cc1OC | inactive
28 | CC(OC(=O)c1ccc(Cl)cc1O)C(=O)NCCC1=CCCCC1 (centres undefined) | inactive
29 | COc1ccccc1NC(=O)COC(=O)CNC(=O)C1CCCCC1 | inactive
30 | NC(=O)C1CCN(C(=O)c2cn(-c3ccccc3)nc2-c2cccnc2)CC1 | inactive
31 | Cc1cc(O)c(Sc2ccccc2)c(=O)o1 | inactive
32 | CN(CC(=O)Nc1ccc(C(N)=O)cc1)S(=O)(=O)c1ccc2c(c1)OCCO2 | inactive
33 | COc1ccc(OCC(=O)NCCS(=O)(=O)N2CCN(c3ccc(F)cc3)CC2)cc1 | inactive
34 | CCOc1cc(C)c(S(=O)(=O)NCc2ccccn2)cc1C | inactive
35 | CCOc1cc(NC(=O)c2ccccn2)c(OCC)cc1NC(=O)c1ccc(OC)cc1 | inactive
36 | COc1ccc(C(=O)NC2CCCc3c2cnn3-c2cccc(C)c2C)c(OC)n1 (centres undefined) | 0.708 µM (active)
37 | CC12CCC(=O)N1C(C(=O)NCCN1C(=O)S/C(=C\c3ccccc3F)C1=O)CS2 (centres undefined) | inactive
38 | CC(=O)c1c(OCC(=O)N(C)C2CCCCC2)ccc2c(C)cc(=O)oc12 | inactive
39 | COc1ccc(OC)c(Cc2cnc3nc(N)nc(N)c3c2C)c1 | 0.112 µM (active)
40 | COc1cccc(NC(=O)CCc2nnc3ccc(N4CCC(C)CC4)nn23)c1 | inactive
41 | Cn1c(CCNS(=O)(=O)c2ccc(F)cc2)nnc1SCc1cccnc1 | inactive
42 | CN1CCOC1c1ccc(C2OCCN2C)cc1 (centres undefined) | inactive
43 | Cc1c(NC(=O)C(C)OC(=O)c2ccccc2O)c(=O)n(-c2ccccc2)n1C (centres undefined) | inactive
44 | Cn1c(Cc2cccs2)nnc1SCC(=O)Nc1ccccc1 | inactive

Row | Structure (SMILES) | Potency
45 | Cc1cccc(-c2nnc(SCC(=O)O)n2Cc2ccccc2)c1 | inactive
46 | CC(=O)Nc1cccc(NC(=O)c2c(-c3ccccc3)noc2C)c1 | inactive
47 | Cn1c(=O)c2c(nc(NCCc3ccccc3)n2Cc2ccccc2Br)n(C)c1=O | inactive
48 | COc1cccc(C(=O)Nc2c3c(nn2-c2cccc(C)c2C)CS(=O)(=O)C3)c1OC | 18.3 µM (active)
49 | CCN(CC)c1ccc(NC(=O)c2ccc(Cl)nc2)cc1 | 7.08 µM (active)
50 | COc1ccc(CCNC2=C(Cl)C(=O)N(Cc3ccccc3)C2=O)cc1OC | 11.2 µM (active)
51 | O=C(CN(Cc1ccccc1)C(=O)CCC(=O)Nc1ccccn1)NCCc1ccccc1 | inactive
52 | CCOC(=O)N1CCN(C(=O)C2CCCN(c3ncnc4c3sc3cccc(F)c34)C2)CC1 (centres undefined) | inactive
53 | Nc1ncnc2c1cnn2C1CC(O)C(CO)O1 (centres undefined) | inactive
54 | O=C(NNS(=O)(=O)c1ccc([N+](=O)[O-])cc1)C1CCCCC1 | inactive
55 | O=C(COC(=O)c1ccccc1)Nc1ccc(Cl)cc1C(=O)c1ccccc1 | inactive
56 | CC1CN(C(=O)CCC(=O)NCCCN2CCC(Cc3ccccc3)CC2)c2cc(Cl)ccc2O1 (centres undefined) | 11.2 µM (active)
57 | COc1ccc(CCn2nnnc2C(c2ccccc2)N2CCN(C)CC2)cc1OC (centres undefined) | inactive
58 | Cc1nnc(NC(=O)C(c2ccccc2)c2ccccc2)s1 | inactive
59 | Cc1ccccc1N(C(=O)CNC(=O)c1cccs1)C(C(=O)NC1CCCC1)c1ccncc1 (centres undefined) | inactive
60 | COc1ccc(-n2c(C)nc3c(cnn3-c3ccc(F)cc3)c2=O)cc1 | inactive
61 | O=C(NNC(=S)Nc1ccccc1)c1cccc(S(=O)(=O)N2CCOCC2)c1 | inactive
62 | C/C(=N\NC(=O)Cc1ccc(Cl)cc1)c1ccccn1 | 3.26 µM (active)
63 | O=C(COC(=O)c1ccc(O)cc1O)NC(=O)c1ccccc1 | inactive
64 | O=C(O)CCCc1ccccc1 | inactive
65 | CN1CCN(c2ccc([N+](=O)[O-])c(Sc3nc4ccccc4[nH]3)c2)CC1 | inactive
66 | O=C(NCCN1CCOC1=O)C1CCC(=O)N(CCc2ccc(Cl)cc2)C1 (centres undefined) | inactive

Row | Structure (SMILES) | Potency
67 | COc1ccc(CCNC(=O)C(=O)NCC2OCCN2S(=O)(=O)c2cccs2)cc1OC (centres undefined) | inactive
68 | C=C(C)C(=O)Nc1cccc(C(C)=O)c1 | inactive
69 | CCOC(=O)C1CCCN(CCSc2ccc(C)cc2)C1 (centres undefined) | inactive
70 | CCc1noc(C)c1C(=O)N1CCCC(N2CCN(c3ccc(F)cc3)CC2)C1 (centres undefined) | inactive
71 | Cc1ccc(C)c(N2CCN(C(=O)CCc3nc(-c4cccc(C(F)(F)F)c4)no3)CC2)c1 | inactive
72 | CCN(CCCNC(=O)c1cc2c(=O)n(CC)c3ccccc3c2s1)Cc1ccccc1 | 4.47 µM (active)
73 | CN(CC(=O)NCc1cccnc1)S(=O)(=O)c1cc(Cl)ccc1Cl | inactive
74 | CC(C)Cc1nc(N2CCOCC2)c(C#N)c2c1CCC2 | inactive
75 | CCOc1ccc(C(O)Cn2c(=N)n(CCN3CCCCC3)c3ccccc32)cc1 (centres undefined) | 18.3 µM (active)
76 | COCC(C)NCc1cc(Br)ccc1OC (centres undefined) | inactive
77 | COCCCNC(=O)[C@@H](C#N)c1nc2ccccc2nc1N1CCN(Cc2ccccc2)CC1 | inactive
78 | O=C(Oc1cccc(C(=S)N2CCOCC2)c1)c1cccc(Cl)c1 | inactive
79 | Cc1ccc(-c2nnc(-c3ccc(NC(=O)c4cccs4)cc3)o2)cc1 | 11.6 µM (active)
80 | O=c1c2cc3c(=O)n(CC4CCCO4)c(=O)c3cc2c(=O)n1CC1CCCO1 (centres undefined) | inactive
81 | CCN1CCc2c(C#N)c(NCc3ccccc3)nc(NCCO)c2C1 | inactive
82 | CCCCN(C(=O)c1ccc(C)o1)c1c(N)n(CCCC)c(=O)[nH]c1=O | inactive
83 | CCn1c(C(O)c2cc(OC)ccc2OC)nc2ccccc21 (centres undefined) | inactive
84 | O=C(Nc1cccc2c1CCCC2)c1ccc(F)cc1 | inactive
85 | Cc1ccc(C)c(SCc2nc3sc(C(=O)O)c(C)c3c(=O)[nH]2)c1 | inactive
86 | COc1ccc(NC(=O)c2cccc(Cl)c2)c[n+]1[O-] | inactive
87 | Cc1cc(C(=O)Nc2ccccc2N2CCOCC2)c2ccccc2n1 | inactive
88 | N=c1c2c(-c3ccccc3)c(-c3ccccc3)n(Cc3ccccc3)c2ncn1CCCO | 5.8 µM (active)

Row | Structure (SMILES) | Potency
89 | Cc1ccc(Br)c(NS(=O)(=O)c2cccc(C(=O)N3CCNC(=O)C3)c2)c1 | inactive
90 | Cc1cc(C)nc(N/N=C/c2ccncc2)n1 | inactive
91 | Cc1cccc(-n2nc3c(c2NC(=O)c2cc4ccccc4o2)CS(=O)(=O)C3)c1 | inactive
92 | CCn1c(SCC(=O)Nc2ccc(Br)cc2)nc2sc3c(c2c1=O)CCN(C)C3 | inactive
93 | Cc1cc(Nc2ccc(N3CCOCC3)cc2)c2cccc(C)c2n1 | 0.794 µM (active)
94 | O=C(CCl)NNc1nc(-c2ccccc2)c2cc(Cl)ccc2n1 | 6.31 µM (active)
95 | O=C(O)c1ccc(Cn2cnc3c(=S)nc[nH]c32)cc1 | inactive
96 | COc1ccc(CCn2ccc(O)c(Cc3ccc(Cl)cc3Cl)c2=O)cc1OC | 3.98 µM (active)
97 | O=C(/C=C/c1ccccc1)c1ccccc1O | inactive
98 | O=c1[nH]c(NCCO)nnc1Cc1ccc(Cl)cc1 | inactive
99 | Cc1c(CN2CCC(CO)(CCOc3ccccc3)CC2)[nH]c2ccc(Cl)cc12 | 2.82 µM (active)
100 | CCOC(=O)C1CCCN(C(=O)C2CCN(S(=O)(=O)c3ccc(Cl)c(C(F)(F)F)c3)CC2)C1 (centres undefined) | inactive
101 | COc1ccc(CC(=O)NC(C)c2ccc(Cl)c(Cl)c2)cc1S(=O)(=O)N1CCOCC1 (centres undefined) | inactive
102 | COc1ccc(Cc2nnc(SCC(=O)Nc3ccc(C)c(C)c3)o2)cc1OC | inactive
103 | Cc1ccc(-c2csc(C(C#N)=C(O)CN3CCN(C(=O)c4ccco4)CC3)n2)cc1 | inactive
104 | COc1ccc([C@H]2C(C#N)=C(N)Oc3n[nH]c(C)c32)cc1CSc1ccccn1 | inactive
105 | CCOC(=O)c1ccc(NC(=O)CNC(=O)c2ccco2)cc1 | inactive
106 | C/C(Cl)=C\Cn1c(Nc2cccc(C)c2)nc2c1c(=O)n(C)c(=O)n2C | 11.6 µM (active)
107 | N=c1oc2ccccc2cc1C(=O)NCc1ccccc1 | inactive
108 | COc1ccc(NC(=O)N2CCCC2C(=O)NCc2ccccc2Cl)cc1 (centres undefined) | inactive
109 | OC(CNC1CCCCC1)c1ccccc1 (centres undefined) | inactive
